Data taken from PubChem BioAssay (NCATS).
Records with an inconclusive call do not appear. Activity calls are given as the source filed them. Unless noted, calls follow the shape of the dose curve; as a rule, active = well fitted curve in the direction sought with a large enough effect; inconclusive = small, poorly fitted or top-dose-only effect, or another doubt; inactive = no such curve, though single readings can be large; an effect the other way counts as inactive or inconclusive.

What was measured:
[1] = High-throughput drug toxicity screening in the BPDCN cell line Gen2.2 (AID 1224824; call rule not given here;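 also: cells exposed to compounds for 48 h before reading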); details: Gen2.2 BPDCN cells; at 45.8 µM (top of the series) unless noted
How it was run: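 Gen2.2 cells, 500 per well in phenol red-free RPMI with 10% FBS, exposed to compounds 48 h at 37 C, 5% CO2; viability by CellTiter-Glo luminescence. Percent activity scaled to DMSO (100%) and 9.2 uM bortezomib final (0%).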

[2] = High-throughput drug toxicity screening in the BPDCN cell line Cal-1 (AID 1224825; call rule not given here); details: Cal-1 BPDCN cell viability, qHTS; at 45.8 µM (top of the series) unless noted
How it was run: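 Exponentially growing Cal-1 cells, 500 per well in phenol red-free RPMI with 10% FBS, were exposed to compounds for 48 h at 37 °C, 5% CO2. Viability was read by CellTiter-Glo luminescence and normalised to DMSO (100%) and 9.2 uM bortezomib (0%).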

[3] = qHTS assay for measurement of the activity of small molecule inhibitors on Zika virus induced Caspase-3 activity in human astrocytoma cells (AID 1224859);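 also: plate controls were ZIKV-infected untreated cells for no effect and uninfected cells for full effect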
How it was run: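 Human SNB-19 astrocytoma cells in RPMI 1640 with 10% FBS receive compound one hour ahead of Zika virus at 2 FFU/cell. After 6 h infection, caspase-3/7 activity is detected by Caspase-Glo luminescence.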

[4] = qHTS Screen of the MIPE 4.0 Collection Against Ewings Sarcoma (RDES) (AID 1259252); also: nearly all actives have a fitted effect of over 35% in size; also: potency is read from the fitted curve at half-maximal effect
How it was run: (§1)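 Here, cells in 5% FBS RPMI were exposed for two days (48 h) to compound dilutions added four hours after plating. ATP-based CellTiter-Glo luminescence measured viability, normalized to vehicle and no-cell blanks.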

[5] = qHTS Screen of the MIPE 4.0 Collection Against Ewings Sarcoma (TC71) (AID 1259253); also: nearly all actives have a fitted effect of over 40% in size; also: potency is read from the fitted curve at half-maximal effect
How it was run: as §1

[6] = qHTS Screen of the MIPE 4.0 Collection Against Ewings Sarcoma (EW8) (AID 1259255); also: nearly all actives have a fitted effect of over 35% in size; also: potency is read from the fitted curve at half-maximal effect;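 as to viability: 100% = DMSO-treated cells and 0% = medium-only wells without cells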
How it was run: as §1

[7] = qHTS Screen of the MIPE 4.0 Collection Against Ewings Sarcoma (TC32) (AID 1259256); also: nearly all actives have a fitted effect of over 45% in size; also: potency is read from the fitted curve at half-maximal effect
How it was run: as §1

[8] = Identifying Small Molecule Inhibitors of Pancreatic Cancer Stem Cells (SN12C, Adherent) (AID 1259358);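 also: cell survival measured after 48 h of compound exposure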; also: potency is read from the fitted curve at half-maximal effect
How it was run: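 Luminescent ATP readout (CellTiter-Glo) quantifies surviving cells after a 48 h drug incubation. Normalization uses DMSO wells as no inhibition and media-only wells as full inhibition; bortezomib served as positive control.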

[9] = qHTS profiling of the MIPE4 collection as inhibitors of Plasmodium falciparum (3D7) proliferation (AID 743344; call rule not given here;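 also: scaled between DMSO vehicle wells and 0.29 µM artemisinin as full inhibition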); details: P. falciparum 3D7 in erythrocytes, SYBR Green DNA fluorescence, 72 h; at 28.5 µM (top of the series) unless noted
How it was run: (§2)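 Erythrocytes infected with P. falciparum (0.3% parasitemia, 2.5% hematocrit) incubated with compounds 72 h at 37 C, 5% CO2. Lysis with saponin/Triton buffer containing SYBR Green I, overnight at room temperature in the dark; DNA fluorescence (485/535 nm) normalised to 0.29 uM artemisinin and DMSO.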

[10] = qHTS profiling of the MIPE4 collection as inhibitors of Plasmodium falciparum (DD2) proliferation (AID 743345; call rule not given here); details: P. falciparum Dd2 in erythrocytes, SYBR Green DNA, 72 h; at 28.5 µM (top of the series) unless noted
How it was run: as §2

[11] = qHTS profiling of the MIPE4 collection as inhibitors of Plasmodium falciparum (DD2) proliferation (Rep 2) (AID 743346; call rule not given here); details: P. falciparum Dd2 in erythrocytes, SYBR Green DNA, 72 h; at 28.5 µM (top of the series) unless noted
How it was run: as §2

[12] = qHTS profiling of the MIPE4 collection as inhibitors of Plasmodium falciparum (HB3) proliferation (AID 743347; call rule not given here;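 also: plate controls were DMSO vehicle wells for no effect and artemisinin wells for full effect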); details: P. falciparum HB3 in erythrocytes, SYBR Green DNA, 72 h; at 28.5 µM (top of the series) unless noted
How it was run: as §2

[13] = qHTS profiling for inhibitors of Plasmodium falciparum (3D7) proliferation (AID 743322; call rule not given here;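 also: infected erythrocytes exposed to compound for 72 h before lysis; 100% = DMSO vehicle wells and 0% = 0.29 µM artemisinin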); details: P. falciparum 3D7 proliferation; at 28.7 µM (top of the series)
How it was run: as §2

[14] = qHTS profiling for inhibitors of Plasmodium falciparum (DD2) proliferation (AID 743323; call rule not given here); details: lower = more inhibition; at 28.7 µM (top of the series)
How it was run: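 SYBR Green fluorescence (ex 485, em 535 nm) of lysed cultures gives parasite DNA content; wells normalized to artemisinin (0.29 uM) and DMSO controls. Infected red cells: 0.3% parasitemia, 2.5% hematocrit, 72 h, 37 C.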

[15] = qHTS profiling for inhibitors of Plasmodium falciparum (HB3) proliferation (AID 743324); details: Plasmodium falciparum HB3 blood-stage proliferation; at 28.7 µM (top of the series);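 also: 100% = DMSO vehicle wells and 0% = artemisinin-treated control wells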
How it was run: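 P. falciparum HB3 grown in erythrocytes (0.3% parasitemia, 2.5% hematocrit final) with compound for 72 h at 37 C, 5% CO2. Parasite DNA detected by SYBR Green after saponin/triton lysis overnight; normalized to 0.29 uM artemisinin and DMSO.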

[16] = qHTS assay for measurement of the activity of small molecule inhibitors on Zika virus induced Caspase-3 activity in human iPSC derived neural progenitor cells (hNPCs) (AID 1224857); also: % of control where 0% means no effect; nearly all actives have a fitted effect of over 65% in size
How it was run: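 Pretreat hNPCs with compound 1 h; infect ZIKV 2 FFU/cell; 6 h 37 C, 5% CO2; Caspase-Glo 3/7, 30 min RT; luminescence; normalize to no-virus and virus-only wells.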

[17] = Identifying Small Molecule Inhibitors of Pancreatic Cancer Stem Cells (A2780, Spheroid) (AID 1259357); details: Potency: A2780 spheroid viability;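 also: compound exposure lasted 48 h before the ATP luminescence read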; also: potency is read from the fitted curve at half-maximal effect
How it was run: (§3)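 Cytotoxicity read by CellTiter-Glo luminescence after 48 h compound exposure at 37C; percent activity scaled between DMSO-treated cells and cell-free wells. Spheroid formats used cells pre-formed 14 days in stem cell media on hydrogel.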

[18] = Identifying Small Molecule Inhibitors of Pancreatic Cancer Stem Cells (Panc1, Spheroid) (AID 1259359);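 also: potency is read from the fitted curve at half-maximal effect; compound exposure lasted 48 h before reading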
How it was run: as §3

Compound	cell viability, % of control (lower = more cytotoxic) [1]	viability (% of control) [2] [%]	Potency [3]	Potency [4]	Potency [5]	Potency [6]	Potency [7]	Potency [8]	parasite growth, % of DMSO control [9] [%]	parasite growth remaining, % of DMSO control (lower = more inhibition) [10]	parasite growth, % of control (lower = inhibition) [11]	growth, % of control [12]	remaining parasite growth % (stronger effect = lower value) [13] [%]	activity, percent of control [14] [%]	remaining proliferation (% of control), lower = more inhibition [15] [%]	Potency [16]	Potency [17]	Potency [18]
Fc1cc(-c2cccc3ncc(-c4cnn(C5CCNCC5)c4)nc23)cc(F)c1CN1CCOCC1	5.16%	5.7	inactive	20.9 µM (active)	20.9 µM (active)	20.9 µM (active)	18.7 µM (active)	23.5 µM (active)										
CS(=O)(=O)c1ccc(-c2cnc(N)c(C(=O)Nc3ccccc3)n2)cc1	99.6%	41.5	inactive	inactive	10.5 µM (active)	13.2 µM (active)	4.18 µM (active)		7.85	9.88%	7.67%	2.44%						
O=C(c1cncc(Br)c1)N1CCC(N2CCCC2)CC1	144%	126			inactive	inactive	inactive		102	105%	80.8%	96.9%						
C=C1C(=CC=C2CCCC3(C)[C@@H]([C@H](C)C=CC=CC(O)(CC)CC)CC[C@@H]23)C[C@@H](O)C[C@@H]1O (some centres undefined)	17.9%	6.44	inactive	18.7 µM (active)	18.7 µM (active)	23.5 µM (active)	20.9 µM (active)			83.6%	12.7%	15%	65.1	71.5	20.6			
NC(=O)c1c(OCc2c(F)cc(Br)cc2F)nsc1NC(=O)NCCCCN1CCCC1	24.4%	4.13	inactive	16.6 µM (active)	18.7 µM (active)	9.35 µM (active)	14.8 µM (active)	5.26 µM (active)	47.5	74.6%		5.84%	-0.239	17.3	2.02			
CC(=O)OCCN1C(=O)c2c(C)nc3ccc(S(=O)(=O)N4CCOCC4)cc3c2C1=O	69.9%		inactive	inactive	inactive	inactive	inactive	inactive	365		86.6%	666%	96.2	97.6	103	inactive	inactive	
C=CC(=O)Nc1cc2c(Nc3ccc(F)c(Cl)c3)ncnc2cc1OCCCN1CCOCC1	5.62%		inactive	20.9 µM (active)	14.8 µM (active)	16.6 µM (active)	14.8 µM (active)	23.5 µM (active)	31.1	16%	29.7%	3.29%	-0.797	10.5	1.71	inactive	23.5 µM (active)	
CC(NCc1ccc2c(c1)nc(NC(=O)c1ccc(-c3cn[nH]c3)s1)n2CC(C)(C)O)C(C)(C)C (centres undefined)	2.71%	2.63		0.469 µM (active)	0.332 µM (active)	0.469 µM (active)	0.372 µM (active)	0.296 µM (active)			9.25%	3.84%	-1.9	-0.339	-1			0.166 µM (active)
CC1(O)CC(c2nc(-c3ccc4ccc(-c5ccccc5)nc4c3)c3c(N)nccn23)C1 (centres undefined)	117%	8.23	inactive	20.9 µM (active)	5.9 µM (active)	13.2 µM (active)	0.0743 µM (active)		9.23	19%	10.7%	5.32%	0.533	2.21				0.148 µM (active)
CN(C)c1nc(Cc2ccc(NC(=O)c3ccc4ccccc4c3)cc2)nc(Cl)c1CC(=O)O	90.6%		inactive	inactive	inactive	inactive	inactive			87.6%	42.6%	85.9%						
CC(C)c1ccccc1Cc1cc(C(=O)Nc2ccc(S(=O)(=O)c3ccccc3C(C)(C)C)cc2)c(O)c(O)c1O	20.8%		inactive	7.43 µM (active)	7.43 µM (active)	8.33 µM (active)	8.33 µM (active)	inactive		6.18%	11.2%	7.71%	0.404	2.09	-0.184	inactive		
Nc1nc(Nc2ccc(S(N)(=O)=O)cc2)nn1C(=O)c1c(F)cccc1F	13.3%		inactive	8.33 µM (active)	5.26 µM (active)	8.33 µM (active)	7.43 µM (active)		16.5	11.8%	14.1%	9.06%	14.8	9.84	10.9	inactive	4.18 µM (active)	
COc1c(OCCCN2CCOCC2)ccc2c3n(c(=NC(=O)c4cnc(N)nc4)nc12)CCN3	37.7% [at 23.2 µM]		inactive	0.0575 µM (active)	1.82 µM (active)	0.724 µM (active)	0.457 µM (active)			12% [at 9.64 µM]	16.8% [at 9.64 µM]	3.45% [at 9.64 µM]				inactive		
CC(C)[C@H](C(=O)Nc1ccc(C(=O)NO)cc1)c1ccccc1	13.6%		inactive		0.662 µM (active)	0.526 µM (active)	0.526 µM (active)	3.72 µM (active)	5.04	6.95%	12.7%	9.39%	-0.0537	0.199	0.544	inactive		
CC(C)c1cc(C(=O)N2Cc3ccc(CN4CCN(C)CC4)cc3C2)c(O)cc1O	29.3%			0.469 µM (active)	0.235 µM (active)	0.372 µM (active)	0.209 µM (active)			7.69%	9.28%	2.52%				inactive		
